Compound activity: PubChem, Corson Lab, School of Medicine, Indiana University
The entries come from a sample that favours hits as a whole.
FECH block: inhibitors of human ferrochelatase, primary screen, biochemical, purified FECH, Ni-mesoporphyrin absorbance; Ferrochelatase, mitochondrial (Homo sapiens), P22830; Ni-mesoporphyrin absorbance 550 nm; calls only at 10 µM (by protocol); hit rate 3.3% among 20,000;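 active means enzyme reaction rate more than 3 SD below the solvent-only control wells on the same plate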;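 further: lower slope than DMSO wells means FECH inhibition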
Target sequence (P22830 whole entry, looked up): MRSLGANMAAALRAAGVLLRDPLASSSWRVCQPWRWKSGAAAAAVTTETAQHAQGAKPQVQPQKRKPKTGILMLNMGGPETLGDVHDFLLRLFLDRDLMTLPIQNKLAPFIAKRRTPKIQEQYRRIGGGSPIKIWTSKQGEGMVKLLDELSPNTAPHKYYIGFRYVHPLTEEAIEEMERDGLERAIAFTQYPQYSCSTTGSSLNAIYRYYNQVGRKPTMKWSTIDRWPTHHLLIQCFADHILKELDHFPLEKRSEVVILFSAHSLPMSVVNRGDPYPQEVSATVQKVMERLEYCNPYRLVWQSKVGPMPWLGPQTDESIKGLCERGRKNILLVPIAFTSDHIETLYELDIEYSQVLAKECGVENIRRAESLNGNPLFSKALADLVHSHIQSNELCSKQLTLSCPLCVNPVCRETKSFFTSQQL
Starred values were filed as active, the others as inactive; i = inactive; + = active, no number.

SMILES | FECH block
Cc1cc(C)c2nc(N3CCCC(C(=O)NCCc4ccc(S(N)(=O)=O)cc4)C3)sc2c1 (stereo not drawn) | i
CCCc1cc(Sc2ccc(NC(=O)c3ccc(OC)c(OC)c3)cc2)n2ncnc2n1 | i
Cc1cccc(C(C(=O)NCc2nnc3n2CCC3)N(C)C)c1 (stereo not drawn) | i
Cc1cc(C)n2nc(CN(C(=O)Cc3ccccc3)c3ccc(F)cc3)nc2n1 | i
c1cncc(NCCCNC2CCSC2)c1 (stereo not drawn) | i
CN(C)Cc1cc(-c2nccn2Cc2cnn(C)c2)ccc1O | i
O=C(Nc1nc2n(n1)C(c1ccc(Cl)cc1)C=C(c1ccc(Cl)cc1)N2)c1cccnc1 (stereo not drawn) | +
COc1ccc(-n2ccn3c(CCC(=O)NCCc4ccc(S(N)(=O)=O)cc4)nnc3c2=O)cc1 | i
O=S(=O)(NCc1ccccc1)N1CCCC(OCc2ccccn2)C1 (stereo not drawn) | i
COc1cccc(NCc2nc3nc4c(c(=O)n3[nH]2)CCC4)c1 | +
CCc1c(C)nc2ncnn2c1Sc1ccccc1NC(=O)c1cc(OC)cc(OC)c1 | i
Cc1cccc(C)c1C(=O)N1CC[C@@](C)(O)[C@@H](Cc2ccccc2)C1 | +
COc1cccc(-c2cc(N3CCN(C(=O)NCCC(C)C)CC3)ncn2)c1 | i
Cc1cc(Nc2ccc(OC(=O)CCc3ccccc3)cc2)n2nc(-c3cccnc3)nc2n1 | i
CC1=NOC(C(=O)N2CCOc3c(O)cc(-c4ccc(C)s4)cc3C2)C1 (stereo not drawn) | i
COc1ccc(NC(=O)CN2CCCN(Cc3ccccc3)S2(=O)=O)c(OC)c1 | i
CCCc1c(C)nc2ncnn2c1Sc1ccc(NC(=O)Nc2ccc(OC)c(OC)c2)cc1 | i
O=C(Nc1cnc2n1CCCC2)c1cc2ccccc2o1 | i
Cc1cccc(-c2nc3nc(CNC(C)C)cc(=O)n3[nH]2)c1 | i
Cc1ccc(C(=O)Nc2nc3n(n2)C(c2ccc(Cl)cc2)C=C(c2ccccc2)N3)cc1 (stereo not drawn) | i
CCNc1nc(C)c(C(=O)N(C)Cc2nc3ccccc3n2C)s1 | i
CCn1c(-c2cc(C3CC3)[nH]n2)n[nH]c1=O | +
Cc1nc2nc(C)c(NC(=O)Nc3ccccc3Cl)c(=O)n2[nH]1 | i
CCCc1c(C)nc2ncnn2c1Sc1ccc(NC(=O)c2ccccc2OC)cc1 | i
Cc1ccc(N(Cc2nc3nc(C)cc(C)n3n2)C(=O)c2cccc(C)c2)cc1 | +
SMILES | FECH block
C=CCOc1cccc(NC(=O)CN2c3ccc(Br)cc3-c3ccccc3S2(=O)=O)c1 | i
Cc1ccccc1NCc1nc2nc(C)c(Cc3ccc(Cl)cc3)c(=O)n2[nH]1 | i
CCc1ccc(Cn2c(CNS(=O)(=O)c3ccc(CC)cc3)nc3cccnc32)cc1 | i
O=c1cc(CNc2ccccc2)nc2nc(NCc3ccc(F)cc3)[nH]n12 | i
CCC(C(=O)N(Cc1nc2nc(C)cc(C)n2n1)c1cccc(C)c1)c1ccccc1 (stereo not drawn) | i
O=C(NC1CCCCC1)c1nc[nH]c1C(=O)NCc1ccccc1 | +
CC1CCN(c2ccc(NC(=O)CN3C(=O)c4ccccc4S3(=O)=O)cc2Cl)CC1 | i
COc1ccc(CN2CCN(C(=O)c3nc4ccccc4n(C)c3=O)CC2)c(OC)c1OC | +
Cc1nc2nc(C)c(NC(=O)Nc3cccc(C(F)(F)F)c3)c(=O)n2[nH]1 | i
Cc1c(Cl)cccc1NCc1cc(=O)n2[nH]c(NCc3ccc(F)cc3)nc2n1 | i
O=C(c1cnn2ccccc12)N1C[C@H]2C[C@H](O)[C@H](O)C[C@H]2C1 | i
O=C(NCCN1N=C(c2ccccc2)CCC1=O)c1cccc2ccnn12 | +
Cc1ccc(-c2cc(C(=O)NCCc3ccc(S(N)(=O)=O)cc3)no2)cc1 | i
Cc1ccc(NCc2cc(=O)n3[nH]c(-c4ccccc4C)nc3n2)cc1Cl | i
COc1ccc(S(N)(=O)=O)cc1-c1noc(C(C)(C)C)n1 | i
CCc1c(C)nc2ncnn2c1Sc1ccc(NC(=O)Nc2ccc(F)cc2)cc1 | i
CC(C)NC(=O)N1CCC(n2cnc3cccnc32)CC1 | i
Cc1ccc(C2=CC(c3ccc(Cl)cc3)n3nc(NC(=O)c4cccc(C)c4)nc3N2)cc1 (stereo not drawn) | i
O=c1cc(CNc2ccccc2Cl)nc2nc(NCc3ccccc3)[nH]n12 | +
O=C(CCCn1nnc(-c2ccc(F)cc2)n1)Nc1cnc2n1CCCC2 | i
COc1ccc(Cl)cc1NS(=O)(=O)c1cc(N2C(=O)CCS2(=O)=O)ccc1C | i
C=C(C)[C@@H]1CC=C(CN(C)Cc2ncc[nH]2)CC1 | i
Cc1cccc(C)c1OC1CN(C(=O)CN2CC(=O)NC2=O)C1 | i
CCCC(=O)Nc1nc2n(n1)C(c1ccc(Cl)cc1)C=C(c1ccc(C)cc1)N2 (stereo not drawn) | +
Cc1ccccc1CCC1CCCN(CCO)C1 (stereo not drawn) | i
SMILES | FECH block
CCCc1c(C)nc2nc(-c3ccco3)[nH]n2c1=O | i
CCNC(=O)C(=O)NCc1n[nH]c(=O)c2ccccc12 | i
Cc1cccc2oc(CNC(=O)c3ccc(Cn4cnnn4)cc3)nc12 | i
CCNC(=O)Cc1ccc(-c2cnc3ccccc3c2)cc1 | i
CC(=O)Nc1ccc(S(=O)(=O)N2CCN(c3nc(C)cc(N4CCOCC4)n3)CC2)cc1 | i
Cc1ccc(N2C(=O)CCS2(=O)=O)cc1S(=O)(=O)Nc1c(C(C)C)cccc1C(C)C | i
CC(C)Cn1c(CN2CCC(NS(C)(=O)=O)CC2)nc2ccccc21 | i
COc1ccc(NS(=O)(=O)c2cc(N3C(=O)CCS3(=O)=O)ccc2C)cc1OC | i
C=CCNc1ccccc1C(=O)NCc1ccc2nonc2c1 | i
CCOc1ccc(CNC(=O)CCCc2nc3cccnc3n2Cc2ccc(C)cc2)cc1 | i
CCc1cc(CN(C)Cc2ccc(C(C)=O)cc2)on1 | i
CCc1c(C)nc2ncnn2c1Sc1ccc(NC(=O)NCc2ccc(F)cc2)cc1 | i
CCCNC(=O)N1CCN(c2cc(-c3ccc(OC)cc3)ncn2)CC1 | i
Cc1ccc(N(Cc2nc3nc(C)cc(C)n3n2)S(=O)(=O)c2ccc(Cl)cc2)cc1 | +
Cc1cc(C)n(CCC(=O)NCc2cn[nH]c2-c2ccc(Cl)cc2)c(=O)n1 | i
NS(=O)(=O)c1ccc(NS(=O)(=O)c2ccc3c(c2)NC(=O)CC(=O)N3)cc1 | i
O=C(NCCCN1CCN(C2CCCCC2)CC1)C1CCCN1c1nnc(N2CCCC2=O)s1 (stereo not drawn) | +
CCOc1ccc(C(=O)Nc2ccc(Nc3nc(C)cc(Nc4ccccc4)n3)cc2)cc1OCC | i
COc1ccccc1N(Cc1nc2nc(C)cc(C)n2n1)C(=O)c1ccccc1Cl | i
Cc1cc(C)cc(S(=O)(=O)Nc2cnc(N(CC(C)C)CC(C)C)c(C(=O)O)c2)c1 | i
NS(=O)(=O)c1ccccc1NC(=O)NCc1ccc(F)cc1 | +
CC(C)(C)CNC(=O)c1[nH]cnc1C(=O)NC1CCCCC1 | i
Cc1ccc2nc(C(C)Nc3nc(C)nc4c3cnn4C)[nH]c2c1 (stereo not drawn) | i
CSc1ccc(CNC(=O)CSc2cc(Oc3cc(C)cc(C)c3)ncn2)cc1 | +
CCN(CC)Cc1cnc2c(C(=O)NC3CCCCC3)cnn2c1 | i
Cc1cc(C)n2nc(CN(C(=O)C(C)C)c3cccc(Cl)c3)nc2n1 | i
O=C(Nc1nc2n(n1)C(c1ccc(Cl)cc1)C=C(c1ccccc1)N2)c1cccnc1 (stereo not drawn) | +
